# Source: PubChem BioAssay (Tox21)
# Values joined by “and” are separate entries in the source; they are usually repeats but may differ in a detail not shown here. Identical values can stand only once. A number with no mark means an inactive call. Results filed as inconclusive are left out. A call without a number means that no potency is given here. Active and inactive are the calls of the source. Unless noted, calls come from the whole dose curve; as a rule, active = well fitted curve in the direction sought with a large enough effect in the repeat runs; inconclusive = weak or mixed curves; inactive = no such curve, though single readings can be large; an effect the other way counts as inactive or inconclusive.
# What was measured:
# [1] = qHTS assay to identify small molecule antagonists of the glucocorticoid receptor (GR) signaling pathway - cell viability counter screen (AID 720693); note: nearly all actives have a fitted effect of over 55% in size
# [2] = qHTS assay for identifying genotoxic compounds that show differential cytotoxicity against isogenic chicken DT40 cell lines with known DNA damage response pathways - wild type cell line (AID 743012); note: nearly all actives have a fitted effect of over 60% in size; note: potency is the fitted concentration of half-maximal effect
# How it was run: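 Luminescent ATP viability signal (CellTiter-Glo, 30 min RT) recorded after wild type DT40 cells were incubated with compounds for 40 h at 37 C/5% CO2.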
# [3] = qHTS assay for identifying genotoxic compounds that show differential cytotoxicity against isogenic chicken DT40 cell lines with known DNA damage response pathways - Rev3 mutant cell line (AID 743014); note: nearly all actives have a fitted effect of over 55% in size; note: potency is the fitted concentration of half-maximal effect
# [4] = qHTS assay for identifying genotoxic compounds that show differential cytotoxicity against isogenic chicken DT40 cell lines with known DNA damage response pathways - Rad54/Ku70 mutant cell line (AID 743015); note: nearly all actives have a fitted effect of over 60% in size; note: potency is the fitted concentration of half-maximal effect
# [5] = qHTS assay to identify small molecule antagonists of the androgen receptor (AR) signaling pathway - cell viability counter screen (AID 743033; note: nearly all actives have a fitted effect of over 45% in size; note: potency is the fitted concentration of half-maximal effect)
# [6] = qHTS assay to identify small molecule antagonists of the androgen receptor (AR) signaling pathway using the MDA cell line - cell viability counter screen (AID 743041; note: nearly all actives have a fitted effect of over 45% in size)
# How it was run: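 Viability read by CellTiter-Fluor fluorescence in the same wells as the antagonist screen, added after 15.5 h of a 16 h, 37C exposure. Human breast carcinoma MDA-kb2 AR-luc cells, compounds co-dosed with agonist R1881.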
# [7] = molecular target: Androgen receptor (Homo sapiens) (UniProt P10275); assay: qHTS assay to identify small molecule antagonists of the androgen receptor (AR) signaling pathway (AID 743035; active = well fitted inhibition curve with a large enough effect in the signal ratio in the repeat runs, not every such curve was filed as active; the % refers to the signal ratio)
# How it was run: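 Quantitative HTS of the Tox21 10K library used HEK293 AR-UAS-bla cells stimulated with R1881 alongside compound for 16 h at 37C, followed by beta-lactamase FRET detection (LiveBLAzer B/G, 2 h, RT).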
# [8] = molecular target: Androgen receptor (Homo sapiens) (UniProt P10275); assay: qHTS assay to identify small molecule agonists of the androgen receptor (AR) signaling pathway using the MDA cell line (AID 743040; note: potency is the fitted concentration of half-maximal effect; nearly all actives have a fitted effect of over 20% in size)
# How it was run: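 Luciferase agonist assay: 16 h compound exposure at 37C without CO2 in MDA-kb2 AR-luc cells, whose MMTV promoter responds to both AR and GR. Luminescence measured after 30 min room-temperature incubation with ONE-Glo.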
# [9] = molecular target: Androgen receptor (Homo sapiens) (UniProt P10275); assay: qHTS assay to identify small molecule antagonists of the androgen receptor (AR) signaling pathway using the MDA cell line (AID 743042; note: nearly all actives have a fitted effect of over 55% in size)
# How it was run: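 Antagonist mode: compounds plus R1881 agonist added to MDA-kb2 AR-luc cells, incubated 16 h at 37C. Luciferase reporter luminescence quantified, with multiplexed CellTiter-Fluor readout for cell viability.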
# Androgen receptor (Homo sapiens), sequence (P10275 whole entry, looked up): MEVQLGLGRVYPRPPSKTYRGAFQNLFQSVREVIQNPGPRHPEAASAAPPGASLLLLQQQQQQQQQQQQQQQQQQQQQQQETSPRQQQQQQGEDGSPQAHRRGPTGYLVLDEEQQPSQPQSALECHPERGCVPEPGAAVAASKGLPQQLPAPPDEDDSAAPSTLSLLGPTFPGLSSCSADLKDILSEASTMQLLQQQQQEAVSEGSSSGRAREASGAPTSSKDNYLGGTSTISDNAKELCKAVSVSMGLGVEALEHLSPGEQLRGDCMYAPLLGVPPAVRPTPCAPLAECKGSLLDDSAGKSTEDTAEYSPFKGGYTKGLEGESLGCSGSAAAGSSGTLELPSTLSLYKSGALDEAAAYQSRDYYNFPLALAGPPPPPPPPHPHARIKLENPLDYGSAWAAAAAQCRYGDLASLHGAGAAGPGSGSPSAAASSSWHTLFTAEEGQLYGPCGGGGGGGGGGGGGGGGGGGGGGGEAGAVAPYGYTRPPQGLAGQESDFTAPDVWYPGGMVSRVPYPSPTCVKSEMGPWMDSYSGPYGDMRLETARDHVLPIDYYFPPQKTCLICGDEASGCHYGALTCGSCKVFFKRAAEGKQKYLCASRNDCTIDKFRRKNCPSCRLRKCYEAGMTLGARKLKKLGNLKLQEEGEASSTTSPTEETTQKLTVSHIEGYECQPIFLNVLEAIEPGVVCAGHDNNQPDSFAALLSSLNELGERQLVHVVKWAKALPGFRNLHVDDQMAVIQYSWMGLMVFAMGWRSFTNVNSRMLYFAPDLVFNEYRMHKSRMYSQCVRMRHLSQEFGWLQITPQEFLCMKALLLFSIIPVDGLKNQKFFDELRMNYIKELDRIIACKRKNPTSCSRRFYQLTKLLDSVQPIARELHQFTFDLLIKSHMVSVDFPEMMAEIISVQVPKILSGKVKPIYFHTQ
compound,measurement,setting,value
N=c1ccn2c(n1)O[C@H]1[C@H](O)[C@@H](CO)O[C@H]12,Potency,[1],inactive
same,Potency,[2],211 nM (active) and 193 nM (active)
same,Potency,[3],237 nM (active) and 137 nM (active)
same,Potency,[4],266 nM (active) and 172 nM (active)
same,Potency,[5],inactive
same,Potency,[6],inactive
O=C(Cl)c1cc(C(=O)Cl)cc(C(=O)Cl)c1,Potency,[1],inactive
same,Potency,[2],19.3 µM (active)
same,Potency,[3],27.3 µM (active)
same,Potency,[4],19.3 µM (active)
same,Potency,[5],inactive
same,Potency,[6],inactive
C=CC(=O)OCCOCCOC(=O)C=C,Potency,[1],inactive
same,Potency,[2],9.73 µM (active)
same,Potency,[3],6.14 µM (active)
same,Potency,[4],9.73 µM (active)
same,Potency,[5],39.1 µM (active)
C[C@H]1C[C@H]2[C@@H]3CCC4=CC(=O)C=C[C@]4(C)[C@@]3(Cl)[C@@H](O)C[C@]2(C)[C@@]1(O)C(=O)CO,Potency,[1],inactive
same,Potency,[2],inactive
same,Potency,[3],inactive
same,Potency,[4],inactive
same,Potency,[5],inactive
same,Potency,[6],inactive
CC(=O)c1ccc2c(c1)N(CCCN1CCC(CCO)CC1)c1ccccc1S2,Potency,[1],inactive
same,Potency,[2],12.7 µM (active)
same,Potency,[3],12.7 µM (active)
same,Potency,[4],11.4 µM (active)
same,Potency,[5],inactive
same,Potency,[6],inactive
CC(CC=O)c1ccccc1 (stereo not drawn),Potency,[1],inactive
same,Potency,[2],inactive
same,Potency,[3],inactive
same,Potency,[4],inactive
same,Potency,[5],inactive
same,Potency,[6],inactive
CCOC(=O)NCCOc1ccc(Oc2ccccc2)cc1,Potency,[1],inactive
same,Potency,[2],61.1 µM (active)
same,Potency,[3],68.6 µM (active)
same,Potency,[4],61.1 µM (active)
Nc1ccc(S(=O)(=O)Nc2ccccc2)cc1,Potency,[1],inactive
same,Potency,[2],inactive
same,Potency,[3],inactive
same,Potency,[4],inactive
same,Potency,[5],inactive
same,Potency,[6],inactive
C/C(=C(\CCOP(=O)(O)O)SC(=O)c1ccccc1)N(C=O)Cc1cnc(C)nc1N,Potency,[1],inactive
same,Potency,[2],inactive
same,Potency,[3],inactive
same,Potency,[4],inactive
same,Potency,[5],inactive
same,Potency,[7],inactive
same,Potency,[8],12.7 µM (active)
same,Potency,[6],inactive
same,Potency,[9],inactive
Cc1oc2c(NC(=O)c3c(Cl)cccc3Cl)cccc2c1C(C)(C)O,Potency,[1],inactive
same,Potency,[2],43.3 µM (active)
same,Potency,[3],27.3 µM (active)
same,Potency,[4],48.6 µM (active)
same,Potency,[5],inactive
Brc1c2ccccc2c(Br)c2ccccc12,"viability change, negative = cytotoxic",[1],-12.6% [at 7.04 µM]
same,"activity change, negative = cytotoxicity",[2],2.6% [at 8.52 µM]
same,"activity, negative = cytotoxicity",[3],2.95% [at 8.53 µM]
same,"activity change, negative = cytotoxicity",[4],3.28% [at 8.55 µM]
same,"activity change, negative = cytotoxicity",[5],0.327% [at 7.04 µM]
same,"viability change, negative = cytotoxic",[6],2.16% [at 8.47 µM]
COc1cc(Cl)ccc1Oc1ccc(Cl)cc1Cl,Potency,[1],inactive
same,Potency,[2],inactive
same,Potency,[3],inactive
same,Potency,[4],inactive
same,Potency,[5],inactive
same,Potency,[6],inactive
CCn1cc(C(=O)O)c(=O)c2cnc(N3CCNCC3)nc21,Potency,[1],inactive
same,Potency,[2],inactive
same,Potency,[3],inactive
same,Potency,[4],inactive
same,Potency,[5],inactive
same,Potency,[6],inactive
CN(C)CCN(Cc1ccccc1)c1ccccn1,Potency,[1],inactive
same,Potency,[2],inactive
same,Potency,[3],inactive
same,Potency,[4],inactive
same,Potency,[5],inactive
same,Potency,[6],inactive
